SMILES strings stand for the structures. Bounds are passed on as bounds.
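Note: kd values determined as follow-up on hits from a single-replicate KINOMEscan panel screen.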

For the first assay, the system named is T1, MLCK.
T1 construct: gene MYLK3
Take `O=C(Nc1n[nH]c2nc(-c3cccs3)c(Br)cc12)C1CC1` [SB-735297]: the affinity, expressed as Kd, was 180 nM. Same read-out and setting: with `O=C(Nc1n[nH]c2nc(-c3cccs3)c(Br)cc12)C1CCCC1` [SB-743341] the figure was 290 nM; with `CS(=O)(=O)CCNCc1nc(-c2ccc3ncnc(Nc4ccc(OCc5ccccc5)c(Cl)c4)c3c2)cs1.Cl` [GW582764], > 10000 nM.

The next assay deals with MYLK2.
`Nc1cccc(-c2ccc3c(N)n[nH]c3c2)n1` [GSK2192730]: the Kd turned out to be 180 nM. Still for that read-out and setting: with `O=C(Nc1n[nH]c2cc(-c3ccsc3)ccc12)C1CC1` [SB-732932] the figure was 41 nM.

`O=C(Nc1n[nH]c2nc(-c3cccs3)c(Br)cc12)C1CC1` [SB-735297] displayed a Kd of 8.4 nM. Same read-out and setting: with `O=C(Nc1n[nH]c2nc(-c3cccs3)c(Br)cc12)C1CCCC1` [SB-743341] the figure was 26 nM; with `O=C(Nc1n[nH]c2nc(-c3ccco3)c(Br)cc12)C1CCN(Cc2ccccc2)C1.O=C(O)[C@H](O)[C@@H](O)C(=O)O` (stereo not drawn) [SB-742034], 460 nM.

A further assay relates to PDGFRB.
As for `Cc1ccc(NC(=O)Nc2ccc(Cl)c(C(F)(F)F)c2)cc1-c1ccc(C(=O)Nc2ccncc2)cc1` [GSK1398470], the affinity, expressed as Kd, was 270 nM. On the same count and under the same terms, with `O=C(Nc1n[nH]c2cc(-c3ccsc3)ccc12)C1CC1` [SB-732932] the figure was 700 nM. Same read-out and setting: with `Cc1ccc(NC(=O)Nc2ccccc2F)cc1-c1ccc(C(=O)Nc2ccncc2)cc1` [GSK1398477] the figure was 47 nM; with `COc1cccc(NC(=O)Nc2ccc(C)c(-c3ccc(C(=O)Nc4ccncc4)cc3)c2)c1` [GSK1398474], 40 nM; with `Cc1cnc(N)c(/C=C/c2cncc(C(=O)NCCc3ccc(Cl)cc3Cl)c2)c1.Cl` [GSK190937], 140 nM. Same read-out and setting: the figure for `CS(=O)(=O)Cc1ccc(Nc2nccc(-c3c(-c4cccc(NC(=O)C5CCCCC5)c4)nn4ncccc34)n2)cc1` [GSK350559] is 74 nM. With `Cc1ccc(NC(=O)Nc2ccccc2)cc1-c1ccc(C(=O)Nc2ccncc2)cc1` [GSK1398471], the Kd was 28 nM. Same read-out and setting: with `Cc1ccc(NC(=O)c2ccc(Cl)cc2)cc1-c1ccc(C(=O)Nc2ccncc2)cc1` [GSK1398467] the figure was 9.7 nM. For `Cc1ccc(NC(=O)Nc2ccc(Cl)cc2)cc1-c1ccc(C(=O)Nc2ccncc2)cc1` [GSK1398472], the Kd came out at 86 nM.

A further assay relates to PIK3C2B.
As for `COc1cccc(NC(=O)Nc2ccc(C)c(-c3ccc(C(=O)Nc4ccncc4)cc3)c2)c1` [GSK1398474], the Kd was > 10000 nM. Still for that read-out and setting: with `COc1ccc(Nc2nccc(NCCNC(=O)Nc3cc(C)ccc3C)n2)cc1` [GSK1379899] the figure was > 10000 nM. Consider `Fc1ccc(-c2nc3n(c2-c2ccncc2)CCS3)cc1` [GI98581], for which the Kd is > 10000 nM. The same measure, in the same setting: with `CNCc1ccc2nc(NC(=O)c3ccc(C(C)(C)C)cc3)cn2c1` the figure was > 10000 nM.

For orientation: Kd means the constant that tells how readily two partners part at equilibrium. A higher Kd goes with a looser complex.

(Values after article PMC5540273 (PLoS ONE, 2017).)
